DAGLB inh = diacylglycerol lipase beta (human) inhibition; HEK293T DAGLB membrane lysate, EnzChek fluorogenic substrate; inhibition, % at 5.17 µM; hit rate 0.059% among 340,000; Q8NCG7; in the data active = inhibition above about 34%;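 also: 0% = enzyme with vehicle and 100% = wells lacking enzyme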
PAFAH2 FP inh = PAFAH2 (human) inhibition. AID 492956. inhibition, % at 3.39 µM. recombinant PAFAH2, FP-rhodamine activity probe, fluorescence polarization. hit rate 0.99% among 340,000;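 active = inhibition above the mean over all tested compounds plus 3 SD, cut at about 30% in these data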;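 also: inhibitors block probe labeling of enzyme so polarization drops; 0% = enzyme with DMSO and 100% = wells lacking PAFAH2 protein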
ATG4B inhibitor = ATG4B (human) cysteine protease inhibition | Q9Y4P1 | ATG4B cleavage of LC3-PLA2, NBD-HPC fluorescence, 1 h | inhibition, % at 8.33 µM | hit rate 0.51% among 340,000 | AID 504462; in the data active = inhibition above about 40%
pPAFAH inh = inhibitors of human plasma PAF acetylhydrolase (pPAFAH) | recombinant pPAFAH, FP-rhodamine probe fluorescence polarization | inhibition, % at 3.39 µM | hit rate 1.5% among 330,000;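 active = inhibition above the mean inhibition across the screen plus 3 SD, cut at about 25% in these data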;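 also: inhibitors block binding of the rhodamine activity-based probe so polarization drops; 0% = enzyme with DMSO and 100% = wells lacking pPAFAH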
Target sequence (Q13093 whole entry, looked up): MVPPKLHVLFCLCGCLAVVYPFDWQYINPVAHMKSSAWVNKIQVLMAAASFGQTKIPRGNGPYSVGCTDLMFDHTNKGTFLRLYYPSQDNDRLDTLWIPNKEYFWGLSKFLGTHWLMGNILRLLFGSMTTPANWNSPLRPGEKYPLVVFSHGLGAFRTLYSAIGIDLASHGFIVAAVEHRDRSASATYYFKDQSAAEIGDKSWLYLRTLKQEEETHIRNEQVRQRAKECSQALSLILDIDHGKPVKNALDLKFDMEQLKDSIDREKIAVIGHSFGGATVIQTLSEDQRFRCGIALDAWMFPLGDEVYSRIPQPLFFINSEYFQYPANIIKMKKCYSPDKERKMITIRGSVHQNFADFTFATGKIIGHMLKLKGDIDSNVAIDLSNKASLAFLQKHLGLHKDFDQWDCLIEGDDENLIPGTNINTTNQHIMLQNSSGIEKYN
PAFAH1B2 inh = PAFAH1B2 (human) inhibition | P68402 | recombinant PAFAH1B2, FP-rhodamine activity probe, fluorescence polarization | inhibition, % at 3.39 µM | hit rate 1.2% among 340,000 | AID 492953;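 active = inhibition above the mean of all tested compounds plus 3 SD, cut at about 24% in these data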;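 also: 0% = enzyme with DMSO and 100% = wells lacking PAFAH1B2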
PAFAH1B3 FP inh = blocks human PAF acetylhydrolase 1B catalytic subunit 3. hit rate 0.28% among 340,000. inhibition, % at 3.39 µM. recombinant PAFAH1B3, FP-rhodamine probe, fluorescence polarization. Q15102. AID 492972;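 active = inhibition above the screen-wide average of all tested compounds plus 3 SD, cut at about 25% in these data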;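 also: 0% = enzyme with DMSO only and 100% = wells lacking PAFAH1B3 protein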
The depositor's hits bear a star; / = no result given. Most compounds without a hit are left out; they make up all but 3% or so of the library.

SMILES	DAGLB inh	PAFAH2 FP inh	ATG4B inhibitor	pPAFAH inh	PAFAH1B2 inh	PAFAH1B3 FP inh
O=C1NC[C@@H](c2ccccc2)OC(=O)[C@H](Cc2ccc(F)cc2)C/C=C\C[C@H]1CC(=O)N(CCO)Cc1ccccc1	2	5	-11	-1	29*	7
O=c1c(OC2OC(CO)C(O)C(O)C2O)c(-c2ccc(O)c(O)c2)oc2cc(O)cc(O)c12 (stereo not drawn)	-1	-7	1	29*	3	46*
Cc1nc(S/C(=C/c2ccc(-c3ccc(C(=O)O)cc3)o2)C(=O)O)n[nH]1	0	14	-6	33*	1	20
O=C(NCc1cccnc1)C(=O)Nc1nc(C23CC4CC(CC(C4)C2)C3)cs1	-7	23	5	3	33*	8
C=CCNC(=O)c1n[nH]c2c1CC(C(C)(C)CC)CC2 (stereo not drawn)	1	7	-17	-2	15	2
N#C/C(=C(/O)CCl)c1nc2c(s1)CCc1ccccc1-2	3	30*	-14	21	2	-2
Fc1ccc(-n2cc(-c3ccccc3)c3c(=S)nc[nH]c32)cc1	0	0	3	30*	1	2
COc1cc(/C=N/n2cnnc2)ccc1OCCSc1ccc(C)cc1	-1	0	-6	11	24*	1
CC(C)(C)c1nnc(NC(=O)c2cccs2)s1	2	0	0	5	-3	4
Cc1ccccc1-c1n[nH]nc1C1=CC(=O)CC(C)(C)C1	2	/	/	/	/	/
O=C(COc1ccccc1)N=C1SC2CS(=O)(=O)CC2N1c1ccccc1F (stereo not drawn)	2	4	-1	12	-2	7
COc1cc(-c2oc3cc(O)cc(O)c3c(=O)c2O[C@@H]2O[C@H](COC3O[C@@H](C)[C@H](O)[C@@H](O)[C@H]3O)[C@@H](O)[C@H](O)[C@H]2O)ccc1O (stereo partly drawn)	-4	-8	1	-4	4	6
COc1ccc(NC(=O)c2cc3ccccc3cc2O)cc1	4	8	8	32*	2	11
Cc1ccc(S(=O)(=O)N(C)C)cc1NC(=O)COC(=O)CCC1CCCCC1	-7	21	-7	33*	1	8
CC(NC(=O)COC(=O)c1cccnc1Cl)C12CC3CC(CC(C3)C1)C2 (stereo not drawn)	0	45*	-4	2	51*	2
CCN1C(=NCc2ccco2)N[C@@H](c2cccc(F)c2)C(C(=O)OC)=C1C	2	-1	0	-7	0	9
Cc1cc(C)c2nc(N3C(=O)C(O)=C(C(=O)c4ccco4)C3c3cccc(O)c3)sc2c1 (stereo not drawn)	13	5	-6	-2	1	5
CN(C)C(=O)CCC(=O)N1CCCC(N2CCN(c3cccc(C(F)(F)F)c3)CC2)C1 (stereo not drawn)	-1	-3	0	6	-3	4
O=C(COc1ccc(Cl)cc1Cl)c1ccc[nH]1	-3	-2	-5	11	1	4
Cn1c(SCC(=O)Nc2cccc(S(=O)(=O)NC3=NCCCCC3)c2)nnc1-c1ccccc1	3	3	3	2	2	-2
CC1=Nc2ccccc2/C1=C\c1sc(Nc2ccc(C)cc2)nc1O	4	-1	31	28*	3	5
CC(OC(=O)c1ccc(O)cc1)C(=O)Nc1cc(C(F)(F)F)ccc1Cl (stereo not drawn)	-4	-2	-7	-1	4	1
Cc1ccc(NC(=O)C2CCCN(S(=O)(=O)c3cccc4nonc34)C2)cc1 (stereo not drawn)	-3	12	-1	-4	0	-6
CCOC(=O)CSc1ccc(S(=O)(=O)N2CCC(C)CC2)cc1[N+](=O)[O-]	-1	0	-4	4	26*	10
Cc1ccc(C(=O)CSc2nc(-c3ccccc3)ccc2C#N)cc1	-4	4	-6	-3	1	-1
SMILES	DAGLB inh	PAFAH2 FP inh	ATG4B inhibitor	pPAFAH inh	PAFAH1B2 inh	PAFAH1B3 FP inh
Cc1nn(CCCC(=O)Nc2c(F)cc(F)cc2Br)c(C)c1[N+](=O)[O-]	1	2	3	0	2	9
Cc1ccccc1N=C1C(=O)Nc2ccccc21	2	-6	-10	/	3	3
CNC(=S)N1CCN(C(=O)C2CCCO2)CC1 (stereo not drawn)	-2	7	-4	-8	-3	-10
COc1cc(/C=N/NC(=O)C2C3CCCCC32C)cc(Br)c1O (stereo not drawn)	4	21	8	5	2	13
CCN(CC)c1ccc(NC(=O)CN(C)Cc2cccs2)cc1	-5	7	6	26*	4	6
CC(C)CNC1=C(C(=S)Nc2ccccc2)C(=O)CC(C)(C)C1	-7	4	5	7	-2	-2
COc1ccc2nc(NN=C(C)c3ccccn3)cc(C)c2c1	2	5	-1	/	2	5
CC(Oc1ccccc1)C(=O)Nc1nnc(S(=O)(=O)Nc2ccccc2)s1 (stereo not drawn)	6	5	-3	29*	10	7
O=C(COC(=O)c1ccc2ncsc2c1)NCc1cccc(Cl)c1	-4	21	18	-2	2	0
CC(C)(C)[C@H]1COC(=O)[C@@H](Cc2ccc(F)cc2)C/C=C\C[C@@H](CC(=O)N[C@H](CO)Cc2ccccc2)C(=O)N1	0	-5	-9	6	66*	-6
C=CCn1c(SCC(=O)Nc2cc(C)on2)nc2ccccc21	-2	/	/	/	/	/
O=C(NCCCN1CCOCC1)c1cccc(NS(=O)(=O)c2ccc(Br)cc2)c1	-2	1	-11	0	25*	0
Cc1ccc(NS(=O)(=O)c2ccc(C(=O)NCCN3CCOCC3)cc2)cc1	2	6	3	25*	7	3
COc1ccc(Cl)cc1Nc1cc(C)nc2ncnn12	-3	/	/	/	/	/
COCc1nnc(NC(=O)CCCOc2ccccc2)s1	-1	-2	5	34*	2	11
CCC(C)c1ccccc1NC(=O)COC(=O)c1ccc(N2CCCC2)c([N+](=O)[O-])c1 (stereo not drawn)	-1	79*	9	30*	-2	4
O=C(NN=C1CCCC1)c1cc(Cl)cc(Cl)c1O	13	7	4	34*	0	14
O=C(C1CC1)N1CCN(c2ccc(O)cc2)CC1	3	0	1	2	6	0
COc1ccc(C)cc1NC(=O)c1nnn(Cc2cc(C)ccc2C)c1N	-7	-6	4	-4	6	1
CN(CC(=O)Nc1ccc(F)cc1)C(=O)c1cccc(NS(=O)(=O)c2ccccc2)c1	-2	-3	-46	29*	0	-1
CCn1c(CSc2nnc(-c3ccncc3)n2CCOC)nc2cc(C(=O)O)ccc21	1	47*	-10	30*	36*	27*
N#Cc1ccc(-c2ccco2)nc1SCC(=O)c1ccc(Cl)cc1	-7	1	4	39*	7	2
CN(C)c1ccc(N/C=C/C(=O)c2ccco2)cc1	9	1	0	28*	2	-3
Cc1ccsc1C(=O)OCC(=O)NC1CCS(=O)(=O)C1 (stereo not drawn)	1	3	2	1	3	2
